# Source: ChEMBL document CHEMBL1201862, “PubChem BioAssay data set” (2004)
# Screen size: about 58,000 sequences; about 4,000 (6.9%) were called active. The calls are words filed in the database; no cut-off is given here. These entries were drawn from the full list. Entries with a potency or affinity are not part of this list.
# Tested on: HCT-15
row,Substance,GI50 [µM]
1,"cis-Bis[[(trimethylsilyl)methyl]amino]tetrachloroplatinum(IV), CHEMBL2146191",3.42
2,"[Bis(aminomethyl)tetramethylenesilane]dichloropaltinum(II), CHEMBL2146205",20.5
3,"[Bis(aminomethyl)dimethylsilane]tetrachloroplatinum(IV), CHEMBL2146190",8.45
4,"CISPLATIN, CHEMBL11359",7.21
5,"[Bis(aminomethyl)dimethylsilane]dichloroplatinum (II), CHEMBL2146201",27.5
6,"[Bis(aminomethyl)tetramethylenesilane]tetrachloropaltinum(IV), CHEMBL2146189",3.62
7,"mu-(1,7-nanodiamine-N,N')bis-(cis-aminedichloroplatimum (II)), CHEMBL2146215",37.1
8,"[Bis(aminomethyl)pentamethylenesilane]dichloropaltinum(II), CHEMBL2146202",5.21
9,"[Bis(aminomethyl)pentamethylenesilane]tetrachloropaltinum(IV), CHEMBL2146204",0.953
10,"[Bis(aminomethyl)diethylsilane]tetrachloroplatinum(IV), CHEMBL2146203",2.45
11,"[Bis(aminomethyl)ethylmethylsilane]tetrachloroplatinum(IV), CHEMBL2146192",3.5
